Screening data as filed in PubChem BioAssay.
An excerpt weighted towards active compounds, which were near 14% of everything screened.
Giardia FBPA inh-1 – qHTS Assay for Inhibitors of Fructose-1,6-bisphosphate Aldolase from Giardia Lamblia. A8B2U2. AID 2451, 2010. purified Giardia FBPA. 0.71% of 290,000 active. Potency, µM (doses to about 59.6 µM), actives largely listed as inhibitors; further: nearly all actives have a fitted effect of over 55% in size
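40 nM FBPA preincubated 10 min at RT with compound (up to 57.5 uM final), then substrate plus GAPDH/TPI/NAD/arsenate coupling and diaphorase/resazurin added. Fluorescence read after 20 min at RT, 525/598 nm.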
NS1 function inh – qHTS Assay for Inhibitors of Influenza NS1 Protein Function | Potency, µM (doses to about 46.1 µM) | 0.4% of 270,000 active | AID 2326, 2010; calls by dose curve; further: actives are rising curves; nearly all actives have a fitted effect of over 50% in size
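OD600 was taken as the measure of yeast growth restored by compound in an NS1-expressing S. cerevisiae strain. Cells had been washed out of glucose medium and diluted 1:100 into galactose -URA medium, pH 6.0.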
Cycloheximide cs – Cycloheximide Counterscreen for Small Molecule Inhibitors of Shiga Toxin; 12% of 300,000 active; max response, %; cell reporter, cycloheximide protein synthesis inhibition counterscreen; in the data active means max response mostly above about 13%, no sharp cut-off; inactive means mostly below about 14%; further: read at 38.3 µM for the half of the compounds with a filed dose
LmPK inh – qHTS Assay for Inhibitors of Leishmania Mexicana Pyruvate Kinase (LmPK). 0.37% of 290,000 active. Potency, µM (series often up to 57.5 µM), usual class: inhibitors. purified LmPK, Kinase-Glo ATP luminescence, 1 h. Q27686
Target sequence (Q27686 whole entry, looked up): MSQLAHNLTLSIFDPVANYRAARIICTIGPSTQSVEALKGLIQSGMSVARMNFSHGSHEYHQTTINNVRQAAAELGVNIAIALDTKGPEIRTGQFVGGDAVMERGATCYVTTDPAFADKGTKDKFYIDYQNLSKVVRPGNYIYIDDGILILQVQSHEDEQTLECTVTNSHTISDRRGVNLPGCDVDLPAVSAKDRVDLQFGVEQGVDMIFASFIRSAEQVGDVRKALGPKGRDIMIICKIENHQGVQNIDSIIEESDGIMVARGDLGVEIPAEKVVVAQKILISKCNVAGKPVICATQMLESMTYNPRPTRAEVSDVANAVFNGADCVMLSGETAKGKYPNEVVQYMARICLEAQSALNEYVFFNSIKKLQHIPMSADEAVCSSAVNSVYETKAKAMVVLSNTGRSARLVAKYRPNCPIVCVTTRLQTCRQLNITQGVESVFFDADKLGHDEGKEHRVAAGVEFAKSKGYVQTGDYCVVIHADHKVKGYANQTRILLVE
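Kinase-Glo luminescence read after 1 h RT reaction of 0.1 nM LmPK with 0.5 mM PEP and 0.1 mM ADP. Activity scaled between uninhibited and enzyme-free controls.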
Shiga inhibitor – A qHTS for Small Molecule Inhibitors of Shiga Toxin; Vero cells, Shiga toxin protein synthesis inhibition reporter; 9.2% of 290,000 active; AID 2315, 2010; inhibition, % at 38.7 µM; in the data active means inhibition mostly above about 28%, no sharp cut-off; inactive means mostly below about 43%
Giardia growth – qHTS Assay for Inhibitors of Fructose-1,6-bisphosphate Aldolase from Giardia Lamblia: Giardia lamblia growth inhibition; shares compounds with Giardia FBPA inh-1; Giardia lamblia trophozoite growth inhibition; Potency, µM (highest dose often 57.5 µM), hits mostly inhibitors; 5% of 1,500 active;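 further: trophozoites exposed to compound for 48 h at 37 °C; nearly all actives have a fitted effect of over 70% in size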
Mammalian tox – qHTS Assay for Inhibitors of Fructose-1,6-bisphosphate Aldolase from Giardia Lamblia: Mammalian cellular toxicity; shares compounds with Giardia FBPA inh-1; mammalian cell viability counter-screen, qHTS; Potency, µM (highest dose often 57.5 µM), actives largely listed as inhibitors; 4% of 1,500 active;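 further: Chinese hamster ovary cells used as mammalian cytotoxicity surrogate; viability measured as cellular ATP by luminescence; compound exposure lasted 48 h before reading; nearly all actives have a fitted effect of over 60% in size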
Giardia FBPA inh-2 – qHTS Assay for Inhibitors of Fructose-1,6-bisphosphate Aldolase from Giardia Lamblia: Primary screen confirmation; Potency, µM (top dose mostly 57.5 µM), actives largely listed as inhibitors; 5% of 1,500 active; purified Giardia aldolase enzyme activity, qHTS; shares compounds with Giardia FBPA inh-1; AID 2787, 2010; further: nearly all actives have a fitted effect of over 45% in size
Rabbit aldolase – qHTS Assay for Inhibitors of Fructose-1,6-bisphosphate Aldolase from Giardia Lamblia: Rabbit FBPA Selectivity. shares compounds with Giardia FBPA inh-1. Rabbit muscle FBPA enzyme inhibition, selectivity counter-screen. Potency, µM (titrated, usually from 57.5 µM), most hits filed as inhibitors. 4% of 1,500 active. AID 2794, 2010; further: nearly all actives have a fitted effect of over 60% in size
GAPDH coupling – qHTS Assay for Inhibitors of Fructose-1,6-bisphosphate Aldolase from Giardia Lamblia: Coupling assay counterscreen confirmation | shares compounds with Giardia FBPA inh-1 | AID 2795, 2010 | 6% of 1,500 active | GAPDH coupling enzyme counterscreen, biochemical, qHTS | Potency, µM (highest dose often 57.5 µM), hits mostly inhibitors; further: nearly all actives have a fitted effect of over 55% in size
Hits are given with their value; 0 = inactive; ? = inconclusive; - = not tested or not shown; [ ] = dose if it differs, or a comment. Unless noted, the call rests on the fitted dose curve; in most records, active means well fitted curve in the direction sought with a large enough effect; inconclusive means small, poorly fitted or top-dose-only effect, or another doubt; inactive means no such curve, though single readings can be large; an effect the other way counts as inactive or inconclusive.

SMILES | Giardia FBPA inh-1 | NS1 function inh | Cycloheximide cs | LmPK inh | Shiga inhibitor | Giardia growth | Mammalian tox | Giardia FBPA inh-2 | Rabbit aldolase | GAPDH coupling
C=C1CCN(C(CC(C)C)C(=O)NCCCc2ccccc2)S(=O)(=O)c2ccccc21 (centres undefined) | 0 | - | 0 | - | 0 | - | - | - | - | -
CCN(Cc1nc2ccccc2c(=O)[nH]1)Cc1nc2cc(OC)c(OC)cc2c(=O)[nH]1 | 5.6µM | 0 | 0 | 0 | 0 | 0 | 0 | ? | 0 | 0
CCOc1ccc(CNc2ccc(N3CCCC3)cc2)cc1 | 0.5µM | 0 | 16.6 | 0 | 0 | 0 | 0 | ? | ? | ?
Cc1ccc(-n2nc3c(=S)[nH]nc(C)c3c2C)cc1 | 25.1µM | 0 | 0 | 0 | 0 | 0 | 0 | 0 | 0 | 0
CC1=CC(=O)C2C(C)(C)CCC[C@@]2(C)[C@@]1(O)CCc1ccoc1 (some centres undefined) | 0 | - | - | - | - | - | - | - | - | -
CCN(CC(=O)NCc1ccc(F)cc1)C(=O)c1ccc(C)o1 | 0 | 0 | 0 | 0 | 0 | - | - | - | - | -
O=C(O)c1ccc2cccc(O)c2n1 | 2.23µM | 0 | 0 | 0 | 0 | ? | 0 | ? | 0 | ?
N#Cc1cccc(NC(=O)N2CCCC3(CCN(C(=O)c4ccco4)CC3)C2)c1 | 0 | - | - | - | - | - | - | - | - | -
COc1cc(CNc2ccc(N3CCCC3)cc2)cc(Cl)c1OC | 1.77µM | 0 | 0 | 0 | 0 | 0 | 0 | 17.8µM | 31.6µM | ?
COc1ccc(S(=O)(=O)NNc2nc(C)cc(C)n2)cc1[N+](=O)[O-] | - | 0 | 0 | 0 | 0 | - | - | - | - | -
CCN(CC)CC(=O)Nc1cc(N(C)C)nc2ccccc12 | 5.61µM | 0 | 0 | 0 | 0 | ? | 0 | 0 | 0 | 0
CCCCCCCCCCCCCC(=O)N[C@@H](C)[C@H](O)c1ccccc1 | 0 | - | - | - | - | - | - | - | - | -
CC(C)C(=O)OC/C(O)=C(\C#N)c1nc2ccccc2[nH]1 | 19.9µM | - | 0 | 0 | 0 | 0[10.4 µM] | 0 | 0 | 0 | 0
COCC(=O)OC/C(O)=C(\C#N)c1nc2ccccc2[nH]1 | 15.8µM | 0 | 0 | 0 | 0 | 0[10.4 µM] | ? | 0 | 0 | 0
OCC[C@@H]1C[C@@H](O)[C@H](O)[C@]2(Cc3ccccc3CCO2)O1 | 0 | 0 | 0 | 0 | 0 | - | - | - | - | -
O=C(c1ccc(-c2ccccc2)cc1)N1CCCC1 | 0 | 0 | 0 | 0 | 0 | - | - | - | - | -
COC1CCCCC1Nc1ccc(C)c(C)c1 (centres undefined) | 19.9µM | 0 | 0 | 0 | 0 | 0[10.4 µM] | 0 | 0 | 0 | 0
COc1ccc(NC(=O)CCSc2ccc(C)cc2)cc1 | 0 | 0 | 0 | 0 | 0 | - | - | - | - | -
CCCCc1ncc(CN2CCC(n3nccc3NC(=O)c3ccccc3Cl)CC2)[nH]1 | - | 0 | 0 | 0 | 0 | - | - | - | - | -
Cc1cc(C)c(Nc2ncccc2C(=O)O)c(C)c1 | 0 | 0 | 0 | 0 | 0 | - | - | - | - | -
O=C(CCc1nnc2ccc(N3CCC4(CC3)OCCO4)nn12)N1CCCCC1 | 0 | 0 | 0 | 0 | 0 | - | - | - | - | -
O=C(N/N=C/c1cc(O)ccc1Br)c1cccnc1 | ? | 0 | 0 | 0 | 0 | - | - | - | - | -
O=C(NC(=S)Nc1ccccc1[N+](=O)[O-])c1ccco1 | 15.8µM | - | 22.3 | 0 | 0 | 35.5µM | 0 | 0 | 0 | 0
